The values that follow come from the supplement of paper PMC11417369.

The full ranking holds about 25,000 sequences; the median of “ln(normalized median fluorescence intensity)” is about 9.7, and the highest 2% start at about 11. The entries come from a sample that favours the highest values as a whole.

The experiment deals with PfAP2-HC AP2 domain (GST-tagged). Description: gcPBM binding intensity (ln(normalized median fluorescence intensity)); higher = stronger DNA binding. The essentials: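 The binding buffer was 1× PBS containing 1% milk, 0.2 mg/ml BSA, 0.5% salmon testes DNA and 0.03% Triton X-100. In it, GST-tagged P. falciparum DNA-binding domains expressed in E. coli were applied for 1 h to an Agilent 4 × 180k array of primer-extended double-stranded 36-bp intergenic genomic probes plus negative controls. Binding intensity, read with Alexa488 anti-GST antibody and a 488 nm scan, is the highest Masliner-normalised natural-log median intensity across replicate spots of either probe orientation.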
As for “TACACATACCCATACACACGCATAGAAACATACGAA [CACACA_site5212]”, the “gcPBM binding intensity (ln)” value came out at 10.2.

As to “ATTTTATATACACTTTGTACTTATTTTATTCTTCTT [XGTACX_site4200]”, the “gcPBM binding intensity (ln)” value was 9.93.

As to “AAAAAAAAAAAACACACACACACACCCAAATATATA [CACACA_site150]”, the “gcPBM binding intensity (ln)” value amounted to 10.6.

As for “ATATGTTTTGTTTACGTGCACTGCTTTGTTTATATA [GTGCAC_site9622]”, the “gcPBM binding intensity (ln)” value is 10.5.

For “GTTGTTATATAAAATTGTACATAAAAAACAAAATAT [XGTACX_site5313]”, the “gcPBM binding intensity (ln)” value amounted to 9.66.

Take “TATATATACATATACACACACACACCGATATATATA [CACACA_site8706]”: the “gcPBM binding intensity (ln)” value came out at 10.5.

As for “AAAAAATATGCATATACACACATATGTATAAATAAC [CACACA_site7090]”, the “gcPBM binding intensity (ln)” value worked out at 10.1.

With “AACTCACGAGGACACACACACATATATATATATATA [CACACA_site4711]”, the “gcPBM binding intensity (ln)” value was 10.2.

On to “GAAGTATTATTAAAGCTGCACTTTTCTAAAATAAAC [GTGCAC_site9429]”, for which the “gcPBM binding intensity (ln)” value was found to be 9.5.

For “TATATATATATATACACACACACACCCCAAAGCGTA [CACACA_site64]”, the “gcPBM binding intensity (ln)” value came to 11.1.

“ACCGTGGGAAGACACACACACACACCCACATATATA [CACACA_site333]”: the “gcPBM binding intensity (ln)” value is 11.

As for “TATAATTTAAAATACACACACATATATATAATATAT [CACACA_site2000]”, the “gcPBM binding intensity (ln)” value turned out to be 10.1.

Turning to “ATTGTCAAAACACGCACACACATATACATAATAACA [CACACA_site1742]”, the “gcPBM binding intensity (ln)” value was determined as 11.1.

Consider “TTTCCCTTGTTGTAAACATGCACAATATTTAGGTAT [TGCATGCA_site49]”, for which the “gcPBM binding intensity (ln)” value came to 9.75.

For “AAATATATTTCACGCACACACACCCCAAATAAATTT [CACACA_site3820]”, the “gcPBM binding intensity (ln)” value is 11.2.

Take “AAAAAACACGCACATACACACAAAAATGTTATAAAT [CACACA_site6188]”: the “gcPBM binding intensity (ln)” value was found to be 10.2.

For “CACAGACACGGACACACACACATATATAATATATAT [CACACA_site4495]”, the “gcPBM binding intensity (ln)” value came out at 10.8.

“TTTTTTAATATTTATACATGCATGCCGATTACTATA [TGCATGCA_site26]”: the “gcPBM binding intensity (ln)” value was found to be 9.87.

In the case of “TTTTTTTATATTTTTAGTACACATTGGTATATATAT [XGTACX_site4114]”, the “gcPBM binding intensity (ln)” value worked out at 9.78.

Take “AAAGGTAAATGTAAATAAATAAATAATAAATATATA [GTGCAC_negctrl_site681]”: the “gcPBM binding intensity (ln)” value is 9.77.

“ATATATCTATATAGAAATGTATATATATATATGTGT [TGCATGCA_negctrl_site349]”: the “gcPBM binding intensity (ln)” value was 9.77.

“AATAGCTAGCTGTGCACACAAACATATTTTCCAAAT [CACACA_site880]”: the “gcPBM binding intensity (ln)” value amounted to 9.91.

In the case of “AAAAAAAAAAAAAAAACACACACAACACCCATACCT [CACACA_site9208]”, the “gcPBM binding intensity (ln)” value came out at 10.4.

“GATATATTTTATATATGTACATACAAGGGTAAATAT [XGTACX_site1202]”: the “gcPBM binding intensity (ln)” value was found to be 9.68.
